# Screening data (PubChem BioAssay)
# In the library only some 3.9% were active in any assay of this set; here they are far more common.
# HT1080NT lethal: kills 2HG-producing HT-1080-NT fibrosarcoma cells; Potency, µM (titrated, usually from 46.1 µM), most hits filed as cytotoxic; HT-1080-NT fibrosarcoma viability, CellTiter-Glo ATP luminescence, 48 h; 1.6% of 360,000 active;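 also: NT is the 2HG producing partner of a matched IDH1 knockdown line; nearly all actives have a fitted effect of over 55% in size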
#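 Compounds were tested in concentration-response format on HT-1080-NT cells for 48 hours at 37 degrees C. Cell viability came from CellTiter-Glo luminescence; curves were classified by r2, response magnitude and activity.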
# HT1080 IDH1KD tx: toxicity to HT-1080 IDH1 knockdown cells (counter line); 2% of 360,000 active; HT-1080 IDH1 knockdown viability, ATP luminescence, 48 h; Potency, µM (highest dose often 46.1 µM), usual class: cytotoxic
#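 HT-1080-IDH1KD cells (IDH1 knocked down), 750/well in RPMI with 5% FBS, treated with compound 48 h at 37 degrees C. Viability by CellTiter-Glo luminescence, normalised to DMSO and no-cell wells; concentration-response curves classed.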
# TGFb SMAD3 inh: TGF-b pathway inhibition. Potency, µM (top dose mostly 46.1 µM), most hits filed as inhibitors. 1.2% of 410,000 active. HepG2 CAGA-GFP TGF-b/SMAD3 reporter, GFP fluorescence, 18 h; TGF-beta stimulated, 500 pg/mL final. AID 588855; also: nearly all actives have a fitted effect of over 65% in size
#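 Inhibition of TGF-beta-driven CAGA-GFP reporter expression in HEPG2 cells is measured by cellular GFP fluorescence after 18 h stimulation with 500 pg/mL recombinant TGF-beta in 1% FBS medium at 37 degrees C.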
# ATXN2 expr inh: reduces ATXN2 reporter expression in HEK-293 cells | HEK-293 ATXN2-luciferase reporter, luminescence, 24 h | Potency, µM (top dose mostly 57 µM), usual class: inhibitors | 0.72% of 360,000 active | AID 1745845; also: nearly all actives have a fitted effect of over 55% in size
#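 ATXN2-luciferase reporter cells (luciferase flanked by upstream and downstream ATXN2 gene portions) were treated 24 h at 37 °C with compounds at up to 57 uM. SteadyGlo luminescence gave expression; GF-AFC fluorescence gave viability.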
# HepG2 tox: kills HepG2 cells in TGF-b inhibitor counter-screen; Potency, µM (doses to about 46.1 µM), most hits filed as cytotoxic; 0.76% of 410,000 active; HepG2 CAGA-GFP viability, ATP luminescence, 18 h
#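 CellTiter-Glo luminescence gave cytotoxicity after 18 hours at 37 degrees C. The cells were HepG2 CAGA-GFP in 1% FBS DMEM, stimulated with 500 pg/mL TGF-beta after compound addition. %Activity was normalised to no-cell wells (complete cell-killing) and DMSO (no toxicity), and curves were fitted and classified.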
# S2 tox: viability counter-screen for ATXN expression inhibitors | S2 cells (HEK-293 line with an ATXN2-luciferase reporter) viability, CellTiter-Fluor protease fluorescence, 24 h | Potency, µM (titrated, usually from 56.7 µM), usual class: cytotoxic | 0.49% of 400,000 active; also: nearly all actives have a fitted effect of over 40% in size
# A number is an active result; – = inactive; ? = inconclusive; · = no result given; ! = a repeat was not active; [ ] = another dose, or the depositor's remark. Calls follow the shape of the dose curve; as a rule, active = well fitted curve in the direction sought with a large enough effect; inconclusive = small, poorly fitted or top-dose-only effect, or another doubt; inactive = no such curve, though single readings can be large; an effect the other way counts as inactive or inconclusive.
SMILES,HT1080NT lethal,HT1080 IDH1KD tx,TGFb SMAD3 inh,ATXN2 expr inh,HepG2 tox,S2 tox
CCC1=NN(C(=O)C(=O)Nc2ccc(OC)cc2)C(O)(C(F)(F)F)C1 (stereo unspecified),8.9µM,5µM,?,–,–,–
Cn1cc(CN2CCCC(C(=O)c3ccc(-c4ccccc4)cc3)C2)cn1 (stereo unspecified),?,–,–,·,–,–
N#C/C(=N\Nc1ccc(Cl)cc1)C(=O)c1ccccc1,2.6µM,?,?,?,–,?
Cc1[nH][nH]c(=O)c1C(c1c(C)[nH][nH]c1=O)c1cn(Cc2ccccc2Cl)c2ccccc12,?,18µM,?,–,–,–
Cc1ccccc1OCC(O)Cn1c(=N)n(CCN2CCCCC2)c2ccccc21 (stereo unspecified),·,·,·,·,15.8µM,·
COc1ccc(NC(=O)Nc2cccc3c2O[C@H](CN(C)C(=O)Nc2ccc(C(F)(F)F)cc2)[C@@H](C)CN([C@H](C)CO)C3=O)cc1,–,–,?,–,–,?
CCOCCOC(=O)c1ccc2c(c1)N(Cc1ccccc1C#N)C(=O)c1ccccc1S2(=O)=O,·,·,–,–,–,–
Oc1c(N=NC(=S)Nc2ccccc2F)c2ccccc2n1Cc1ccccc1,–,–,–,?,–,?
COc1ccc(NC(=O)Cn2cnc3sc(C)c(S(=O)(=O)N4CCN(C)CC4)c3c2=O)cc1Cl,·,·,–,–,–,–
CN(C)c1ccc(-c2cc(O)c3ncccc3c2)cc1,·,·,?,?,–,–
Cc1ccc2c(c1)C(=O)C(=O)N2Cc1ccc(C(F)(F)F)cc1,–,–,15.8µM,?,17.8µM,28.2µM
COc1ccc(-c2nc(C(N)=O)c3[nH]c(=O)n(-c4cccc(Cl)c4)c3n2)cc1OC,?,16.4µM,?,?,–,?
O=C1CC(/C=C/c2ccc(Cl)cc2)=Nc2ccccc2N1,?,–,11µM,–,–,?
CCN(CC)c1ccc(/C=C/C2=C3C=CC=CC3NC=C2)cc1 (stereo unspecified),·,·,–,·,–,·
CN1N/C(=C\c2ccccc2)N=C2C(=O)N(C)C(=O)N=C21,·,·,–,·,1.1µM,·
CCc1c(-c2ccccc2OC)ncn1Cc1cccc(-c2ccccc2)c1,14.6µM,8.2µM,·,·,·,·
O=c1[nH]nc(OCCCc2ccc(Cl)cc2)c(NCc2cccnc2)c1Br,·,·,·,24.3µM,·,·
NS(=O)(=O)c1cc2c(cc1Cl)CN(C1CCCCC1)C2=O,·,·,·,–,·,–
CN(C)C(=O)c1cccc(-c2cnc3c(NC=O)cc(-c4cccc(C(F)(F)F)c4)cn23)c1,23µM,18µM,?,?,–,·
Cc1ccc2nc(CSc3nc(C)ccc3C#N)[nH]c2c1,18µM,16µM,–,2.2µM,–,·
OCC(O)COc1ccc(Cl)cc1 (stereo unspecified),·,·,·,·,·,–
Cc1nn2c(N3CCOCC3)cc(C(C)(C)C)nc2c1-c1ccccc1,–,–,–,·,–,–
CCC/C(O)=C1\C(=O)CC(C)(C)CC1=Nc1ccc(OC)cc1OC,?,7.3µM,–,–,–,–
CS(=O)(=O)N(Cc1ccccc1)c1ccc(C(=O)Nc2cccc(Cl)c2)cc1,·,·,16µM,–,11µM,·
CC(C)C[C@H]1CNC(=S)N1C[C@H]1CCCN1C[C@H](CC(C)C)N1C[C@H](Cc2ccc(O)cc2)N(CC2CCCCC2)C1=S,18µM,21µM,·,?,·,·
SMILES,HT1080NT lethal,HT1080 IDH1KD tx,TGFb SMAD3 inh,ATXN2 expr inh,HepG2 tox,S2 tox
Cc1cccnc1C(NC(=O)C1CCN(CCOc2ccc(Cl)cc2Cl)CC1)c1ccc(Cl)cc1 (stereo unspecified),–,–,?,20µM,–,25µM
COc1ccc(C(=O)N=c2nc(-c3ccccc3)n(-c3ccccc3)s2)cc1,·,·,–,·,–,·
COc1ccc(S(=O)(=O)Nc2ccc(O)c(Sc3ncn[nH]3)c2)cc1,–,–,–,–,–,–
CCOc1ccc(N2C(=O)CC(Sc3nnnn3-c3ccccc3)C2=O)cc1 (stereo unspecified),–,14.6µM,?,–,–,?
O=C(Cc1csc(NC(=O)Nc2ccc(Cl)cc2)n1)NCc1ccccn1,–,–,?,–,–,–
CN1CCN(C(=O)Nc2cccc(Cl)c2)c2cccnc21,·,·,16µM,–,–,–
CN(C)S(=O)(=O)c1ccc(Nc2ccc(-c3ccc4c(c3)OCCO4)nn2)cc1,–,–,–,–,–,–
O=C(NCCCc1nc2ccccc2n1Cc1ccccc1F)c1ccco1,·,·,?,–,–,–
COc1cc(NC(C)=O)ccc1NC(=O)c1cc2ccccc2o1,–,–,–,·,–,–
NC(=O)c1ccccc1NC(=S)NC(=O)CCc1ccccc1,3.3µM,3.3µM,–,–,–,?
O=C(Nc1ccc(C(F)(F)F)cc1)c1cc(S(=O)(=O)NC2CCCCC2)ccc1F,·,·,13µM,?,–,?
CNc1nccc(-c2cccnc2Oc2cc(C(=O)Nc3cccc(C(F)(F)F)c3)ccc2C)n1,·,·,·,24µM,·,·
COc1cc(N=Nc2ccc(C(=O)N(C)C)cc2)c(C)cc1N,–,–,–,–,–,–
CCOc1ccccc1NC(=O)c1c(NCc2sccc2C)sc2c1CCC(C)C2 (stereo unspecified),·,·,·,·,–,·
CC(=O)NCC(=O)N1[C@H]2CC[C@H]1c1cc(Nc3ncc(C(F)(F)F)c(NC4CCC4)n3)ccc12,·,·,·,4.9µM,·,·
CC(C)Nc1nc(NCc2ccccc2)c2sccc2n1,23µM,?,?,?,–,?
CC12CCC=CC1C(c1ccc(Br)cc1F)N(Cc1ccccc1)C2=O (stereo unspecified),·,·,?,·,–,·
OCCN1CCN(Cc2ccc3c(c2)CN(Cc2cccn2-c2ccccn2)CCO3)CC1,·,·,·,·,·,–
Cc1ccccc1Cn1c(SCc2ccc(C(=O)NCc3cccs3)cc2)nc2ccncc21,·,·,?,–,–,–
